The source made the active and inactive calls. How the source made its calls: active means hit-call score of the fitted dose curve at least 0.9, where 1 is the maximum; inactive means score below 0.9.
Assays:
[1] = ATG_GLI_CIS: Attagene CIS-FACTORIAL HepG2 Assay for human Zinc Finger Protein GLI1 (AID 2282945); details: HepG2, Attagene cis-factorial reporter mRNA, GLI element; actives raise or lower the signal
Method in brief: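 Bidirectional curve fits relative to DMSO, using reporter mRNA levels from RT-PCR plus capillary electrophoresis. Cells were HepG2 transiently carrying cis-regulated reporter constructs, harvested 24 h after dosing.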

[2] = biological target: Bile acid receptor (Homo sapiens) (UniProt Q96RI1); assay: ATG_IR1_CIS: Attagene CIS-FACTORIAL HepG2 Assay for human Nuclear Receptor Subfamily 1 Group H Member 4 (NR1H4), IR1 submotif (AID 2282946); details: IR1 reporter transcription, actives raise or lower the signal
Sequence of Bile acid receptor (Homo sapiens) (Q96RI1 whole entry, looked up, the tested form may be a part): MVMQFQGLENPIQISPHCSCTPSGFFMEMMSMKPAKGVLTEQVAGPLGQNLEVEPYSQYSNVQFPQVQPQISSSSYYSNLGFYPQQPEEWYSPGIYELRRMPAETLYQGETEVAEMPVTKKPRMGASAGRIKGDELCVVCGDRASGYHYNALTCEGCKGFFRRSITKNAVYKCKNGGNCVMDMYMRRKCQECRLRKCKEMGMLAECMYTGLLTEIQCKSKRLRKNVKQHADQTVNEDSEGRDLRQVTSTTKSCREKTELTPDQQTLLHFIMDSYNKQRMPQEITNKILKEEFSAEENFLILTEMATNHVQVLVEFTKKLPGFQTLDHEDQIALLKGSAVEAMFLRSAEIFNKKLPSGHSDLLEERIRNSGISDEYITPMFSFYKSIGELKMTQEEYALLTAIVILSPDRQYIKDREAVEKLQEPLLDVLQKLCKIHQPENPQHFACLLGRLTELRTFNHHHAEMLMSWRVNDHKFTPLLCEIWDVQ
Method in brief: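 Cells (human HepG2) carry transiently transfected cis-promoter reporter transcription units. Compounds are incubated 24 h, total RNA is reverse-transcribed and amplified, and labelled fragments are resolved by capillary electrophoresis. Curves use DMSO as baseline.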

[3] = ATG_GRE_CIS: Attagene CIS-FACTORIAL HepG2 Assay for human Glucocorticoid Response Elements (GRE) (AID 2282947); details: HepG2 GRE cis-reporter, Attagene multiplex mRNA; actives raise or lower the signal
Method in brief: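 Assay uses human hepatoma HepG2 cells transfected with cis-promoter reporter units, exposed 24 h. mRNA from reporters detected by RT-PCR plus capillary electrophoresis; DMSO serves as negative control and baseline.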

[4] = ATG_ISRE_CIS: Attagene CIS-FACTORIAL HepG2 Assay for human Interferon Regulatory Factor 1 (IRF1) binding to an Interferon-Stimulated Response Element (ISRE) (AID 2282948); details: HepG2 ISRE cis-reporter (Attagene), mRNA transcription readout; actives raise or lower the signal
Method in brief: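 Transfected HepG2 (multiple reporter transcription units, cis elements) dosed 24 h. RNA → oligo(dT) RT → PCR → 6-FAM primer extension → HpaI → CE. DMSO = negative control/baseline.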

[5] = ATG_M_32_CIS: Attagene CIS-FACTORIAL HepG2 Assay for M32 Transcription Factor (Internal Marker) (AID 2282949); details: HepG2 Attagene cis-factorial M32 reporter, mRNA; actives raise or lower the signal;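 further: background control marker of the multiplexed CIS panel rather than a real target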
Method in brief: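 Internal background marker read-out: RT-PCR/capillary electrophoresis fluorescence of reporter transcripts from transiently transfected HepG2 cells after 24 h chemical exposure. Activity fitted bidirectionally relative to DMSO negative control.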

[6] = ATG_M_06_CIS: Attagene CIS-FACTORIAL HepG2 Assay for M06 Transcription Factor (Internal Marker) (AID 2282950); details: HepG2 Attagene CIS-FACTORIAL M06 internal marker reporter; actives raise or lower the signal
Method in brief: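 Serves as a background control readout. Transfected HepG2 exposed to compounds for 24 h, then reporter transcripts quantified by fluorescent RT-PCR and capillary electrophoresis. Both directions fitted against DMSO baseline.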

[7] = biological target: Heat shock factor protein 1 (Homo sapiens) (UniProt Q00613); assay: ATG_HSE_CIS: Attagene CIS-FACTORIAL HepG2 Assay for human Heat Shock Transcription Factor 1 (HSE) (AID 2282953); details: HepG2 HSE cis-reporter, Attagene RNA transcription; actives raise or lower the signal
Sequence of Heat shock factor protein 1 (Homo sapiens) (Q00613 whole entry, looked up): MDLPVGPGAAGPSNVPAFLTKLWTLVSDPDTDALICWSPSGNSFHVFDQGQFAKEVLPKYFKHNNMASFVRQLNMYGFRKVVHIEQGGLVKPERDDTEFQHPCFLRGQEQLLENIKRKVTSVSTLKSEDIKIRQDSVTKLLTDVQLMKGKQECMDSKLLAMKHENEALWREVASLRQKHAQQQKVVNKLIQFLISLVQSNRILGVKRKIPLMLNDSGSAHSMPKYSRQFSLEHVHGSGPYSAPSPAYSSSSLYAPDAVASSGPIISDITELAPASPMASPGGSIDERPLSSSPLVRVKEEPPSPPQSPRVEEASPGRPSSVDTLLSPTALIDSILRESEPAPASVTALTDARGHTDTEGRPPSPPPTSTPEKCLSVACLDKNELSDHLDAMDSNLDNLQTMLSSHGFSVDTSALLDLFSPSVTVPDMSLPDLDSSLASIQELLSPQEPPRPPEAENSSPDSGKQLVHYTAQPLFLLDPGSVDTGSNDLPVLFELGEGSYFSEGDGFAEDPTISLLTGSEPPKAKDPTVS
Method in brief: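 Endogenous transcription factor activity in transiently transfected HepG2, read as reporter mRNA by RT-PCR with fluorescent capillary electrophoresis after 24 h. Gain or loss of signal fitted versus DMSO baseline.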

[8] = ATG_MRE_CIS: Attagene CIS-FACTORIAL HepG2 Assay for human Metal Responsive Element (MRE) (AID 2282954); details: HepG2 MRE cis-reporter transcription, Attagene multiplex; actives raise or lower the signal
Method in brief: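 After a 24 h chemical exposure, transiently transfected HepG2 cells yield RNA whose reporter sequences are amplified, FAM-labelled and sized by capillary electrophoresis. Curves are fitted bidirectionally relative to DMSO.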

[9] = biological target: Hypoxia-inducible factor 1-alpha (Homo sapiens) (UniProt Q16665); assay: ATG_HIF1a_CIS: Attagene CIS-FACTORIAL HepG2 Assay for human Hypoxia Inducible Factor 1 (HIF1A) (AID 2282951); details: HepG2 Attagene cis-factorial HIF1a reporter transcription; actives raise or lower the signal
Sequence of Hypoxia-inducible factor 1-alpha (Homo sapiens) (Q16665 whole entry, looked up): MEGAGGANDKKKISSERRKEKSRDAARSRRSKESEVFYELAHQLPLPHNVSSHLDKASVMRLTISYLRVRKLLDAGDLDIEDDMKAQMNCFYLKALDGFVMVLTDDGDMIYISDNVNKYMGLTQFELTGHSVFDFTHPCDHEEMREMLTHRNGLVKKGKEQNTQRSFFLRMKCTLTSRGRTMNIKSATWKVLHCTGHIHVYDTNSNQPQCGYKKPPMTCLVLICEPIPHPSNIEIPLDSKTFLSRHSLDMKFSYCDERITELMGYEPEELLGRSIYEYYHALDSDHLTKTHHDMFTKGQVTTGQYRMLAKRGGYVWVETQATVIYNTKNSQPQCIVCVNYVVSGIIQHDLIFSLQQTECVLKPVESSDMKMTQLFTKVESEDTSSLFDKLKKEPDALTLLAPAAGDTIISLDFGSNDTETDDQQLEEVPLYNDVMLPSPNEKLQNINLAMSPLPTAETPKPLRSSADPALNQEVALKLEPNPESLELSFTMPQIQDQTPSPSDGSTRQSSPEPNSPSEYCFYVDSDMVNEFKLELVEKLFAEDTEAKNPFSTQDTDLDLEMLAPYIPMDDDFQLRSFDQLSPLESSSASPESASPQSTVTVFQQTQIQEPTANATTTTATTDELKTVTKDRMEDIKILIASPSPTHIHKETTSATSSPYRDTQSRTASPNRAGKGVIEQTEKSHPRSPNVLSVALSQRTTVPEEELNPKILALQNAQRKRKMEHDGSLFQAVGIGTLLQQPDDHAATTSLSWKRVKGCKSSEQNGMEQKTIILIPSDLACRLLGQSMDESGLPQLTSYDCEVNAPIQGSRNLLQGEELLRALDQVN
Method in brief: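 HepG2 cells transiently transfected with multiplexed cis-promoter reporter units; reporter mRNA read 24 h after dosing by RT-PCR, 6-FAM primer-extension labelling, HpaI digestion and capillary electrophoresis. Bidirectional fit versus DMSO baseline.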

[10] = biological target: Hepatocyte nuclear factor 6 (Homo sapiens) (UniProt Q9UBC0); assay: ATG_HNF6_CIS: Attagene CIS-FACTORIAL HepG2 Assay for human Hepatocyte Nuclear Factor 6 (HNF6) (AID 2282952); details: HepG2 Attagene cis-factorial HNF6 reporter transcription; actives raise or lower the signal
Sequence of Hepatocyte nuclear factor 6 (Homo sapiens) (Q9UBC0 whole entry, looked up): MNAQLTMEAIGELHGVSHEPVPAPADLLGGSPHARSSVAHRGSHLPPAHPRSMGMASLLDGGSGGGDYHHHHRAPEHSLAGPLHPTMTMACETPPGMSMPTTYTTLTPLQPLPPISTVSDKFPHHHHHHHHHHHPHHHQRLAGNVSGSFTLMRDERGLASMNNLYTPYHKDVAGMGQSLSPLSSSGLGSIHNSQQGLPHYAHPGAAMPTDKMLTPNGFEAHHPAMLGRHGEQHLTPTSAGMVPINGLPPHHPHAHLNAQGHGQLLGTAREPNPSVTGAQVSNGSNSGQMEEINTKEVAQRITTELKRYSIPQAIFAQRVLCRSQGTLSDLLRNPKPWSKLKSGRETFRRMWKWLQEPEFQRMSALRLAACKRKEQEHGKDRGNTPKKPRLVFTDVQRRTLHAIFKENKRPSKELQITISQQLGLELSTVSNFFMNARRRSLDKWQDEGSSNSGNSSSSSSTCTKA
Method in brief: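 HepG2, transient MRTU transfection (cis promoters); 24 h chemical exposure; total RNA → oligo(dT) RT → PCR → 6-FAM labelling → HpaI cut → CE; bidirectional fit vs DMSO.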

Measured: AC50

O=c1[nH]cc(F)c(=O)[nH]1
not listed: [9] | [10]
inactive: all other assays above

CNC(=O)[C@H]1O[C@@H](n2cnc3c(NCc4cc(Cl)ccc4OCc4cc(C)no4)ncnc32)[C@H](O)[C@@H]1N
inactive: all assays above

Cc1nc(C)nc(N2C[C@@H](C)N(c3ccnc([C@@H](C)O)n3)[C@@H](C)C2)n1
inactive: all assays above

CC(CO)OC(C)CO (stereo not drawn) (tested in a mixture with another compound)
active: [9] 4.72 µM
not listed: [10]
inactive: all other assays above

Cc1ccccc1Cl
inactive: all assays above

Cc1cc(=O)[nH]c(=S)[nH]1
inactive: all assays above

NC(=O)Cn1c(=O)cc(CCN2CCN(c3nccc4sccc34)CC2)c2ccc(F)cc21
active: [9] 61.4 µM
inactive: all other assays above

CN1CCN(Cc2cc(-c3ccc4[nH]c(=O)oc4c3)co2)[C@@H](c2ccc(F)cc2)C1
active: [4] 18 µM | [9] 6.55 µM | [8] 48.6 µM
not listed: [7] | [10]
inactive: all other assays above

CCOC(=O)C(C)(C)Oc1ccc(Cl)cc1
not listed: [9] | [10]
inactive: all other assays above

CNCc1cc(F)ccc1Oc1ccc(Cl)c(Cl)c1
not listed: [2]
inactive: all other assays above

O=C(N[C@@H](Cc1ccccc1)[C@@H](O)C(=O)N1C[C@@H](O)[C@@H](O)C1)c1cc2cc(Cl)ccc2[nH]1
active: [8] 100 µM
not listed: [2]
inactive: all other assays above

Oc1ccc2c(c1)OC[C@@H](N1CCC(O)(c3ccc(F)cc3)CC1)[C@H]2O
active: [8] 57.2 µM
not listed: [2]
inactive: all other assays above

CC(C)(C)c1cc(O)c(C(C)(C)C)cc1O
inactive: [3] | [6] | [9]
active: [1] 114 µM | [4] 114 µM | [5] 40.6 µM | [7] 64.3 µM | [8] 39.2 µM

CC1(C)NC(=O)NC1=O
active: [9] 12 µM
not listed: [2] | [10]
inactive: all other assays above

CCCCCCCCCCCCCO
active: [5] 34.3 µM | [9] 8.99 µM
not listed: [2]
inactive: all other assays above

Cc1ccc(C)c(O)c1C
not listed: [2] | [10]
inactive: all other assays above

C[Si]1(C)O[Si](C)(C)O[Si](C)(C)O[Si](C)(C)O1
not listed: [3] | [10]
inactive: all other assays above

CCOC(=O)CCC(=O)OCC
not listed: [2] | [10]
inactive: all other assays above

COC(=O)c1ccc(O)cc1
not listed: [2]
inactive: all other assays above

COCCOCCOC
not listed: [3] | [10]
inactive: all other assays above

CC(=O)C(C)=CC1C(C)=CCCC1(C)C (stereo not drawn)
not listed: [2]
inactive: all other assays above

Nc1ccc(S(=O)(=O)c2ccc(N)cc2)cc1
not listed: [3] | [9]
inactive: all other assays above
